Experimental data taken from PubChem BioAssay AID1159580 (chemical genetic matrix, 2015).
The campaign covered roughly 5,500 compounds. About 2,000 (36%) were called active. Roughly 18% stayed inconclusive and do not appear here. Cut-off read from the data, not from the text of the source: active = normalized growth mostly below about 0.91 (no sharp cut-off); inconclusive = no clear call, values can overlap the other calls; inactive = mostly above about 0.92. The list shows a part of the results.

Test: chemical genetic growth profiling, strain panel (AID 1159580);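 note: tested at 20 µM; growth read once vehicle control cultures reached saturation at 30 °C; 1 = growth at the plate median or of vehicle wells; lower values mean less growth of the strain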
Settings: growth OD

Measured: normalized growth

N[C@@H](Cc1ccc(O)c(O)c1)C(=O)O
inactive: S. cerevisiae deletion strains, locus YJR075W, strain HOC1, stronger effect = lower value 1 | S. cerevisiae deletion strains, locus YKL009W, strain mrt4, stronger effect = lower value 0.961 | S. cerevisiae deletion strains, locus YKL068W, stronger effect = lower value 0.979 | S. cerevisiae deletion strains, locus YKL085W, strain MDH1 (second series), stronger effect = lower value 1 | S. cerevisiae deletion strains, locus YKL085W, strain MDH1, stronger effect = lower value 1 | S. cerevisiae deletion strains, locus YKL160W, strain elf1, stronger effect = lower value 1.01 | S. cerevisiae deletion strains, locus YKL190W, strain CNB1, stronger effect = lower value 0.964 | S. cerevisiae deletion strains, locus YKR001C, strain vps1, stronger effect = lower value 1 | S. cerevisiae deletion strains, locus YKR026C, strain gcn3, stronger effect = lower value 0.989 | S. cerevisiae deletion strains, locus YKR091W, strain srl3, stronger effect = lower value 0.998 | S. cerevisiae deletion strains, locus YLL001W, strain dnm1, stronger effect = lower value 0.983 | S. cerevisiae deletion strains, locus YLL026W, stronger effect = lower value 0.995 | S. cerevisiae deletion strains, locus YLL041C, strain sdh2, stronger effect = lower value 1 | S. cerevisiae deletion strains, locus YLR027C, strain aat2, stronger effect = lower value 1.01 | S. cerevisiae deletion strains, locus YLR039C, strain RIC1, stronger effect = lower value 0.91 | S. cerevisiae deletion strains, locus YLR058C, strain SHM2, stronger effect = lower value 0.996 | S. cerevisiae deletion strains, locus YLR102C, strain apc9, stronger effect = lower value 0.991 | S. cerevisiae deletion strains, locus YLR113W, strain HOG1, stronger effect = lower value 0.93 | S. cerevisiae deletion strains, locus YLR221C, strain rsa3, stronger effect = lower value 0.999 | S. cerevisiae deletion strains, locus YLR258W, strain gsy2, stronger effect = lower value 0.985 | S. cerevisiae deletion strains, locus YLR262C, strain YPT6 (second series), stronger effect = lower value 1.01 | S. cerevisiae deletion strains, locus YLR262C, strain YPT6, stronger effect = lower value 0.898 | S. cerevisiae deletion strains, locus YLR268W, strain sec22, stronger effect = lower value 1 | S. cerevisiae deletion strains, locus YLR320W, strain mms22, stronger effect = lower value 1.01 | S. cerevisiae deletion strains, locus YLR330W, strain CHS5, stronger effect = lower value 0.987 | S. cerevisiae deletion strains, locus YLR342W, strain FKS1 (second series), stronger effect = lower value 0.949 | S. cerevisiae deletion strains, locus YLR342W, strain FKS1, stronger effect = lower value 1.01 | S. cerevisiae deletion strains, locus YLR357W, strain rsc2, stronger effect = lower value 0.975 | S. cerevisiae deletion strains, locus YLR370C, strain arc18, stronger effect = lower value 1 | S. cerevisiae deletion strains, locus YLR371W, strain rom2, stronger effect = lower value 0.975 | S. cerevisiae deletion strains, locus YLR384C, strain iki3, stronger effect = lower value 1 | S. cerevisiae deletion strains, locus YLR418C, strain cdc73, stronger effect = lower value 1.04 | S. cerevisiae deletion strains, locus YML016C, strain PPZ1, stronger effect = lower value 0.991 | S. cerevisiae deletion strains, locus YML032C, strain rad52, stronger effect = lower value 0.991 | S. cerevisiae deletion strains, locus YML120C, strain ndi1, stronger effect = lower value 1 | S. cerevisiae deletion strains, locus YML124C, strain tub3, stronger effect = lower value 0.996 | S. cerevisiae deletion strains, locus YMR058W, strain fet3, stronger effect = lower value 0.993 | S. cerevisiae deletion strains, locus YMR078C, strain ctf18, stronger effect = lower value 0.995 | S. cerevisiae deletion strains, locus YMR125W, strain sto1, stronger effect = lower value 0.976 | S. cerevisiae deletion strains, locus YMR129W, stronger effect = lower value 0.986 | S. cerevisiae deletion strains, locus YMR205C, strain PFK2, stronger effect = lower value 0.982 | S. cerevisiae deletion strains, locus YMR223W, strain ubp8, stronger effect = lower value 1.01 | S. cerevisiae deletion strains, locus YMR231W, strain pep5, stronger effect = lower value 0.992 | S. cerevisiae deletion strains, locus YMR263W, strain SAP30, stronger effect = lower value 0.982 | S. cerevisiae deletion strains, locus YMR307W, strain GAS1, stronger effect = lower value 0.921 | S. cerevisiae deletion strains, locus YNL067W, strain RPL9B, stronger effect = lower value 0.982 | S. cerevisiae deletion strains, locus YNL071W, strain lat1, stronger effect = lower value 1.02 | S. cerevisiae deletion strains, locus YNL128W, strain TEP1, stronger effect = lower value 0.954 | S. cerevisiae deletion strains, locus YNL153C, strain GIM3, stronger effect = lower value 0.991 | S. cerevisiae deletion strains, locus YNL183C, strain NPR1, stronger effect = lower value 0.923 | S. cerevisiae deletion strains, locus YNL209W, strain ssb2, stronger effect = lower value 1.01 | S. cerevisiae deletion strains, locus YNL233W, strain BNI4, stronger effect = lower value 1 | S. cerevisiae deletion strains, locus YNL248C, strain rpa49, stronger effect = lower value 0.99 | S. cerevisiae deletion strains, locus YNL250W, strain rad50, stronger effect = lower value 0.98 | S. cerevisiae deletion strains, locus YNL271C, strain bni1, stronger effect = lower value 0.987 | S. cerevisiae deletion strains, locus YNL298W, strain CLA4, stronger effect = lower value 0.995 | S. cerevisiae deletion strains, locus YNL307C, strain MCK1, stronger effect = lower value 1 | S. cerevisiae deletion strains, locus YNL322C, strain KRE1 (second series), stronger effect = lower value 0.99 | S. cerevisiae deletion strains, locus YNL322C, strain KRE1, stronger effect = lower value 0.989 | S. cerevisiae deletion strains, locus YNR049C, strain mso1, stronger effect = lower value 1 | S. cerevisiae deletion strains, locus YNR052C, strain pop2, stronger effect = lower value 1 | S. cerevisiae deletion strains, locus YOL006C, strain TOP1, stronger effect = lower value 0.753 | S. cerevisiae deletion strains, locus YOL012C, strain htz1 0.813 | S. cerevisiae deletion strains, locus YOL147C, strain pex11, stronger effect = lower value 1 | S. cerevisiae deletion strains, locus YOR001W, strain rrp6, stronger effect = lower value 0.996 | S. cerevisiae deletion strains, locus YOR061W, strain CKA2, stronger effect = lower value 0.992 | S. cerevisiae deletion strains, locus YOR069W, strain VPS5, stronger effect = lower value 1 | S. cerevisiae deletion strains, locus YOR070C, strain gyp1, stronger effect = lower value 0.998 | S. cerevisiae deletion strains, locus YOR080W, strain dia2, stronger effect = lower value 0.993 | S. cerevisiae deletion strains, locus YOR083W, strain WHI5, stronger effect = lower value 1.01 | S. cerevisiae deletion strains, locus YOR106W, strain vam3, stronger effect = lower value 0.996 | S. cerevisiae deletion strains, locus YOR136W, strain idh2, stronger effect = lower value 1 | S. cerevisiae deletion strains, locus YOR144C, strain elg1, stronger effect = lower value 0.996 | S. cerevisiae deletion strains, locus YOR184W, strain ser1, stronger effect = lower value 0.982 | S. cerevisiae deletion strains, locus YOR231W, strain MKK1, stronger effect = lower value 0.942 | S. cerevisiae deletion strains, locus YOR265W, strain rbl2, stronger effect = lower value 0.998 | S. cerevisiae deletion strains, locus YOR270C, strain vph1, stronger effect = lower value 1.02 | S. cerevisiae deletion strains, locus YOR290C, strain snf2, stronger effect = lower value 0.933 | S. cerevisiae deletion strains, locus YOR316C, strain cot1, stronger effect = lower value 0.995 | S. cerevisiae deletion strains, locus YPL051W, strain arl3, stronger effect = lower value 0.994 | S. cerevisiae deletion strains, locus YPL055C, strain LGE1, stronger effect = lower value 0.92 | S. cerevisiae deletion strains, locus YPL078C, strain atp4, stronger effect = lower value 1.01 | S. cerevisiae deletion strains, locus YPL106C, strain sse1, stronger effect = lower value 0.96 | S. cerevisiae deletion strains, locus YPL240C, strain hsp82, stronger effect = lower value 0.995 | S. cerevisiae deletion strains, locus YPL241C, strain CIN2, stronger effect = lower value 0.987 | S. cerevisiae deletion strains, locus YPL256C, strain CLN2, stronger effect = lower value 0.929 | S. cerevisiae deletion strains, locus YPR119W, strain clb2, stronger effect = lower value 1 | S. cerevisiae deletion strains, locus YPR141C, strain kar3, stronger effect = lower value 0.98 | S. cerevisiae deletion strains, locus YPR163C, strain tif3, stronger effect = lower value 1.01 | S. cerevisiae deletion strains, locus YPR167C, strain met16, stronger effect = lower value 1.01 | S. cerevisiae deletion strains, strain wtn01, stronger effect = lower value 1.01 | S. cerevisiae strains, strain wild type, stronger effect = lower value 0.955
